Assay outcomes as filed in PubChem.
The list is not random: actives were taken first. Their share in the collection is about 1.2%.
EPAC2 antag: antagonists of human EPAC2; Potency, µM (top dose mostly 114 µM), inactives show at the top dose activity, negative = inhibition, usual class: inhibitors; 360,000 tested, 0.18% active; Q8WZA2; EPAC2 GEF exchange of Rap1B-BODIPY-GDP, fluorescence; also: % is scaled to controls: 0 for no effect and ±100 for the full control effect; nearly all actives have a fitted effect of over 45% in size
EPAC1 ag: activates human EPAC1 exchange factor; O95398; EPAC1 agonist qHTS, biochemical assay; response scale: 100% = response to 6.5 mM cAMP; Potency, µM (series often up to 154 µM), without a hit: at the top dose activation, most hits filed as activators; 360,000 tested, 0.073% active; AID 720707; also: nearly all actives have a fitted effect of over 60% in size
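Nucleotide exchange assay: 100 nM EPAC1 with 250 nM Rap1B loaded with BODIPY-GDP and 50 uM GDP, room temperature. Fluorescence (480/540 nm) read every 5 min for 30 min; signal change normalized to 6.5 mM cAMP as full agonist.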
VDR inh: vitamin D3 receptor (human) inhibition; VDR-SRC2-3 peptide fluorescence polarization, 2 h; AID 504847; Potency, µM, for inactives: max response, negative = inhibition, actives largely listed as inhibitors; 400,000 tested, 0.93% active; P11473; also: % is scaled to controls: 0 for no effect and ±100 for the full control effect
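Two reagent solutions held at 4 deg C in the dark were dispensed, compounds pinned at 23 nl, and the mixture incubated 2 h at room temperature. Read-out: fluorescence polarization of VDR–SRC2-3 peptide binding.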
EPAC1 antagonist: blocks human EPAC1 exchange factor; AID 720709; O95398; EPAC1 GEF assay, Rap1b-BODIPY-GDP exchange fluorescence; 360,000 tested, 0.14% active; Potency, µM (series often up to 115 µM), inactives show at the highest dose activity change, negative = inhibition, usual class: inhibitors;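 also: plate controls were vehicle for no effect and positive control for full effect; nearly all actives have a fitted effect of over 50% in size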
USP1 inh: USP1/UAF1 (human) deubiquitinase inhibition; O94782; recombinant USP1/UAF1, Ub-Rhodamine cleavage fluorescence; Potency, µM (titrated, usually from 57.1 µM), for the others: top-dose activity change, negative = inhibition, actives largely listed as inhibitors; 390,000 tested, 0.23% active; AID 743255; also: % is scaled to controls: 0 for no effect and ±100 for the full control effect; nearly all actives have a fitted effect of over 60% in size
Target sequence (O94782 whole entry, looked up): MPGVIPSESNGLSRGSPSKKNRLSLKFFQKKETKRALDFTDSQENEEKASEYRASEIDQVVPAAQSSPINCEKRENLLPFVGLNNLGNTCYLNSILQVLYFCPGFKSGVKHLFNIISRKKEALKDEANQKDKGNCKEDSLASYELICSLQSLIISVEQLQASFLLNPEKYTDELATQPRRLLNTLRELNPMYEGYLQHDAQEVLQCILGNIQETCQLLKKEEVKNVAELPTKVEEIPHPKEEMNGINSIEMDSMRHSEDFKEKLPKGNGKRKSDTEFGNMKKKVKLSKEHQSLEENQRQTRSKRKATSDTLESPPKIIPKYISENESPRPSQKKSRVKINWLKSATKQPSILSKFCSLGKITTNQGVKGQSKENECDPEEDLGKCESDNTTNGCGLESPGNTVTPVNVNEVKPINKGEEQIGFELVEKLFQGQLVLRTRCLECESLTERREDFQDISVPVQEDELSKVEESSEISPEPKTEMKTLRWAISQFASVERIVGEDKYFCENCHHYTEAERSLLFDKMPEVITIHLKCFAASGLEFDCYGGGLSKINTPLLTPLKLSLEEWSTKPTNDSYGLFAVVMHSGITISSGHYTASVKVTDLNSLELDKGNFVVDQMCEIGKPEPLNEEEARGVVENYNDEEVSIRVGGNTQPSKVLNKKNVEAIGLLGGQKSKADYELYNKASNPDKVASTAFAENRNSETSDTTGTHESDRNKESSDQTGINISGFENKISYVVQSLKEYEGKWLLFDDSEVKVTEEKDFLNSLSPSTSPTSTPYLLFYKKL
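1 nM enzyme complex + cpd, 15 min RT; start with Ub-Rho 150nM final; kinetic fluorescence ex 480/em 540, 6 reads q60 s. Buffer 50mM HEPES pH 7.8, 0.5mM EDTA, 0.1 mg/ml BSA, 1mM TCEP, 0.01% Tween-20.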
EPAC2 ag: EPAC2 (human) agonism; Q8WZA2; EPAC2 activation, biochemical qHTS; response scale: 100% = 6.5 mM cAMP response; Potency, µM (top dose mostly 154 µM), for the others: top-dose activation, actives largely listed as activators; 360,000 tested, 0.079% active; also: nearly all actives have a fitted effect of over 50% in size
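Each well held 100 nM EPAC2, 250 nM RAP1B-BODIPY-GDP and 50 uM GDP. Fluorescence, read at 5-min intervals to 30 min, was referenced to a 6.5 mM cAMP positive control.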
* hit, by the source's call; ? = inconclusive; nt = not tested or not shown. Calls follow the shape of the dose curve; as a rule, active = well fitted curve in the direction sought with a large enough effect; inconclusive = small, poorly fitted or top-dose-only effect, or another doubt; inactive = no such curve, though single readings can be large; an effect the other way counts as inactive or inconclusive. Potency is read from the fitted curve at half-maximal effect.

SMILES | EPAC2 antag | EPAC1 ag | VDR inh | EPAC1 antagonist | USP1 inh | EPAC2 ag
CCCCOC(=O)c1ccc(NC(=O)CSc2nc3c(c(=O)[nH]2)CCCC3)cc1 | nt | nt | 8% | nt | -1% | nt
CC1CC(CC(=O)NNc2nc(-c3ccccc3)cs2)C(=O)O1 (stereo unspecified) | -1% | 0% | 0% | 18% | -23% | 4%
Nc1c(S(=O)(=O)O)cc(NC(=O)c2ccccc2)c2c1C(=O)c1ccccc1C2=O | 40µM* | -4% | ? | ? | -18% | 0%
O=Cc1s/c(=N\S(=O)(=O)c2ccccc2)n(CCCCl)c1Cl | -10% | -1% | 22µM* | -13% | -19% | -9%
CCCCNC1C(CC)C(CCC)C(C#N)(C#N)C1(C#N)C#N (stereo unspecified) | 4% | -25% | 45µM* | -5% | -17% | 6%
c1ccc(Nc2ncncc2-c2ccoc2)cc1 | nt | nt | 56µM* | nt | nt | nt
Cc1ccc(S(=O)(=O)NC(=O)c2ccc(-c3ccc(C)c4ccccc34)o2)cc1 | ? | -5% | 79µM* | ? | -18% | 8%
O=C(Nc1ccc(Br)cc1)c1cc([N+](=O)[O-])cc([N+](=O)[O-])c1 | -12% | 4% | -7% | -19% | -10% | 2%
Cc1nc2ccccc2n2c(O)c(CC(=O)O)cc12 | 46% | ? | -6% | 26% | ? | 112µM*
CCCC[C@H](NC(C)=O)C(=O)N[C@H]1CC(=O)NCCCC[C@@H](C(N)=O)NC(=O)[C@H](Cc2c[nH]c3ccccc23)NC(=O)[C@H](CCCN=C(N)N)NC(=O)[C@@H](Cc2ccccc2)NC(=O)[C@H](Cc2cnc[nH]2)NC1=O | nt | nt | 4% | nt | nt | nt
N#CCCn1cnc2c1NC=NC2Cl (stereo unspecified) | nt | nt | 11% | nt | nt | nt
Cn1nc(-c2ccccn2)nc2c(=O)n(C)c(=O)nc1-2 | ? | -5% | 10% | ? | 0.032µM* | ?
O=C(O)c1c(Cl)c(Cl)c(Cl)c(Cl)c1-c1c2cc(I)c(=O)c(I)c-2oc2c(I)c(O)c(I)cc12 | nt | nt | 5.6µM* | nt | nt | nt
O=C(O)c1cc(O)c2c(c1)[C@@H]([C@H]1c3cc(C(=O)O)cc(O)c3C(=O)c3c(O[C@@H]4O[C@H](CO)[C@@H](O)[C@H](O)[C@H]4O)cccc31)c1cccc(OC3O[C@H](CO)[C@@H](O)[C@H](O)[C@H]3O)c1C2=O (stereo partly specified) | ? | 5% | -29% | ? | 5.6µM* | 8%
CCCCCc1c(-c2ccccc2F)ncn1CCc1ccccc1OC | ? | -9% | nt | -21% | nt | 0%
O=C(c1ccccc1)[C@@H]1[C@@H](C(=O)c2ccc(F)cc2)[C@@]2(C(=O)Nc3ccccc32)[C@H]2c3ccccc3C=CN12 | -12% | 7% | ? | -4% | 28µM* | 1%
Nc1c(O)ccc2c1C(=O)c1ccccc1C2=O | -8% | -11% | -22% | -10% | -21% | -12%
COc1ccc(N(C(=O)c2ccco2)S(=O)(=O)c2ccc(F)cc2)cc1 | 6% | 14% | -1% | 10% | -6% | 9%
O=C(COC(=O)c1c2c(nc3ccccc13)/C(=C\c1ccco1)CC2)NC1CCCC1 | 0% | 6% | -18% | ? | -10% | -1%
COc1cc(OC)c2c(O)c3c(c(-c4c5c(c(O)c6c(OC)cc(OC)cc46)CO[C@@H](C)[C@H]5O)c2c1)[C@H](O)[C@H](C)OC3 | 10% | -33% | 3% | 35µM* | ? | -21%
N#Cc1c(-c2cccs2)nc(SCc2ccc(Cl)cc2)[nH]c1=O | 50µM* | -3% | -5% | 89µM* | ? | -9%
CC(C)(C)OC(=O)NCCCCC1=CC2=CC(=O)C(C)(OC(=O)CCc3ccccc3)C(=O)C2=CO1 (stereo unspecified) | nt | nt | 4% | nt | nt | nt
O=C(/C=C/c1cccc([N+](=O)[O-])c1)c1ccc([N+](=O)[O-])o1 | 12% | -15% | 2.8µM* | -4% | ? | -6%
Cc1ccc2oc(=O)n(Cc3ccccc3OC(C)C)c2c1 | ? | 7% | 15% | 3% | -19% | 10%
COC(=O)[C@@]1(Cc2ccc(F)cc2)[C@H]2C(CC(=O)C(=O)N3CCCC3)C(=O)C[C@H]2CN1C(=O)c1ccccc1 (stereo partly specified) | 4% | 4% | nt | 3% | nt | 10%
SMILES | EPAC2 antag | EPAC1 ag | VDR inh | EPAC1 antagonist | USP1 inh | EPAC2 ag
Cc1ccc(NC2=C/C(=N/S(=O)(=O)c3cccs3)c3ccccc3C2=O)cc1 | 6% | 1% | -2% | -15% | ? | -8%
COc1cccc(Cn2c(=O)c(-c3cccc(Cl)c3)nc3cncnc32)c1 | nt | nt | -6% | nt | nt | nt
COc1ccc(/C=N/NC(=O)c2cc(O)c(O)c(O)c2)cc1Cn1cc([N+](=O)[O-])cn1 | -5% | 3% | -15% | 32µM* | -16% | 1%
CC1CCC(Nc2nc3c(-c4cccc(C(F)(F)F)c4)nnn3c3ccccc23)CC1 (stereo unspecified) | nt | nt | -13% | nt | -29% | nt
CC1(C2CCC3C4CCC5CC6(CCC5(C)C4C(=O)CC32C)OCCO6)OCCO1 (stereo unspecified) | 56µM* | 8% | 13% | ? | -2% | 5%
N#Cc1nccnc1S(=O)(=O)c1cccs1 | -2% | 4% | 35µM* | 4% | 6% | 4%
COc1cc(/C=C(\C#N)C(=O)NC2CCCCC2C)ccc1OS(=O)(=O)c1ccc(C)cc1 (stereo unspecified) | -13% | 3% | 79µM* | -9% | 0% | -5%
CCOc1ccc(N2C(=O)c3[nH]nc(-c4ccc(OC)cc4)c3C2c2cccs2)cc1 (stereo unspecified) | nt | nt | ? | nt | -5% | nt
COc1ccc(N2CSC3=C(C#N)C(c4ccc(OC)c(OC)c4)CC(=O)N3C2)c(OC)c1 (stereo unspecified) | -9% | 1% | 32µM* | -10% | ? | 23%
COc1ccc(NC(=O)c2cccnc2NCCc2ccccc2)cc1 | -4% | 56µM* | -27% | 52% | -15% | 32µM*
O=C1C(Cl)=C(N2CCC(C(=O)O)CC2)C(=O)c2ccccc21 | ? | 9% | ? | ? | 25µM* | 10%
CC(=O)OCC1=C(C(=O)O)N2C(=O)C(NC(=O)c3ccc(COc4c(C)cccc4Cl)o3)C2SC1 (stereo unspecified) | -3% | 0% | 16µM* | ? | -10% | 4%
COCCn1c(=O)c(-c2cc(F)cc(F)c2)nc2cnc(OC)nc21 | nt | nt | -5% | nt | nt | nt
Cc1nc(NC(=O)C2CCCCC2C(=O)O)sc1C (stereo unspecified) | 4% | -3% | 5% | -15% | -10% | 12%
O=C(O)c1cc(O)c2c(c1)[C@H]([C@H]1c3cc(C(=O)O)cc(O)c3C(=O)c3c(O[C@@H]4O[C@H](CO)[C@@H](O)[C@H](O)[C@H]4O)cccc31)c1cccc(OC3O[C@H](CO)[C@@H](O)[C@H](O)[C@H]3O)c1C2=O (stereo partly specified) | ? | -8% | ? | 3.5µM* | 7.1µM* | 2%
COc1ccc(-c2oc(=O)c3cc(OC)c(OC)cc3c2-c2ccc3c(c2)OCO3)cc1 | 3% | -278% | -9% | ? | -8% | 12%
